This is part of a sample that, as a whole, favours compounds with a hit. Of some 83,000 tested, about 20% had one in any assay.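 Interpretation: 100, growth as untreated; towards 0, rising growth inhibition; 0, no net growth; 0 to -100, cell death. Compounds scoring below 10 were considered active.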 Values without a mark were called inactive. The source made the active and inactive calls.

Among the test systems are NCI-H23 lung; NCI-H226 lung; HOP-62 NSCLC; NCI-H460 lung; HOP-92 NSCLC; NCI-H522 lung; A549/ATCC NSCLC; 786-0 renal; COLO 205 colon; DU-145 prostate; K-562 leukemia; MALME-3M melanoma; MDA-MB-231 breast; RXF 393 renal; SF-268 CNS; SF-295 CNS; SF-539 CNS; UACC-257 melanoma; M14 melanoma; NCI-H322M lung.
What all share (test): NCI-60 one-dose screen, 48 h (100 = growth as untreated, 0 = no growth, -100 = all killed)
Holding throughout (conditions): 10 µM unless noted

As for `C[C@H]1OC(=O)/C=C/[C@@H](O)[C@@H](O)CCCCCCCC[C@@H]1O`, the growth was 95.1% in the assay on NCI-H23 lung; 89.3% in the assay with NCI-H226 lung; 82.9% in the assay with HOP-62 NSCLC; 102% in the assay on NCI-H460 lung; 82.8% in the assay on HOP-92 NSCLC; 79.5% with NCI-H522 lung. The growth is 73.6% in the assay on A549/ATCC NSCLC; 97.5% in the assay on 786-0 renal; 95.1% in the assay with COLO 205 colon; 107% in the assay with DU-145 prostate; 91.6% in the assay with K-562 leukemia; 98.1% in the assay with MALME-3M melanoma. Besides, the growth is 109% with MDA-MB-231 breast; 107% in the assay with RXF 393 renal; 102% with SF-268 CNS; 98.9% with SF-295 CNS; 97.7% with SF-539 CNS; 82.5% in the assay with UACC-257 melanoma. For the same compound, the growth in the assay on M14 melanoma was 96.3%.

`O=C(/C=C/c1cccc(O)c1)c1ccccc1O`: the growth was 86.8% in the assay on NCI-H23 lung; 98.2% in the assay with NCI-H226 lung; 94.4% in the assay with HOP-62 NSCLC; 88.2% with NCI-H460 lung; 68.6% in the assay on HOP-92 NSCLC; -37.3% (active) in the assay on NCI-H522 lung. The growth in the assay with A549/ATCC NSCLC is 96.6%; in the assay with 786-0 renal, 103%; in the assay with COLO 205 colon it was 104%; in the assay with DU-145 prostate it was 83.2%; in the assay with K-562 leukemia, 80%; in the assay on MDA-MB-231 breast, 80.3%. The growth with RXF 393 renal was 89.9%; with SF-268 CNS, 94.2%; with SF-295 CNS, 98.6%; in the assay on SF-539 CNS it was 102%; in the assay on UACC-257 melanoma it was 86.8%; in the assay on M14 melanoma, 96.4%.

Regarding `CCN(CC)c1ccc(/C=C/c2cc(C)c3ccccc3n2)cc1`, the growth was 64% with NCI-H23 lung; 61.1% in the assay with NCI-H226 lung; 46.7% in the assay on HOP-62 NSCLC; 43% in the assay on NCI-H460 lung; 82.2% in the assay with HOP-92 NSCLC; 31.3% with NCI-H522 lung. Besides, the growth in the assay on A549/ATCC NSCLC was 53.9%; in the assay on 786-0 renal it was 94.6%; in the assay with COLO 205 colon it was 24.7%; with DU-145 prostate, 94.2%; with K-562 leukemia, 25.3%; in the assay on MALME-3M melanoma, 59.4%. Besides, the growth was 42.4% with MDA-MB-231 breast; 13.2% with RXF 393 renal; 82.5% in the assay with SF-268 CNS; 41.5% in the assay on SF-295 CNS; 48.4% in the assay on SF-539 CNS; 60.5% in the assay on UACC-257 melanoma. For the same compound, in the assay on M14 melanoma, the growth is 38.2%.

As for `COc1ccc(C(=O)c2cc(OC)c(OC)c(OC)c2)cc1/C=C/C(=O)c1cc(OC)c(OC)c(OC)c1`, the growth was 79.9% with NCI-H23 lung; 89.5% in the assay on NCI-H226 lung; 83.7% in the assay on NCI-H460 lung; 83.8% in the assay on HOP-92 NSCLC; 84% in the assay with NCI-H522 lung; 92.9% with A549/ATCC NSCLC. The growth is 104% in the assay with 786-0 renal; 95.5% with COLO 205 colon; 83.4% in the assay on DU-145 prostate; 99.8% with K-562 leukemia; 86.1% in the assay with MALME-3M melanoma; 62.8% with MDA-MB-231 breast. In addition, the growth was 70% in the assay on RXF 393 renal; 88.7% with SF-268 CNS; 94% with SF-539 CNS; 81.6% with UACC-257 melanoma; 81.4% with M14 melanoma.

Take `CC(=O)N1N=C(c2ccc(C)cc2)CC1c1ccc(Oc2ccc(Br)cc2)cc1` (configuration not stated): the growth with NCI-H226 lung was 90.1%; in the assay with NCI-H322M lung it was 73.9%; in the assay on HOP-62 NSCLC, 83.6%; with NCI-H460 lung, 98.4%; in the assay on HOP-92 NSCLC it was 89.4%; in the assay with NCI-H522 lung, 83.2%. Further, the growth was 81.5% in the assay with A549/ATCC NSCLC; 80% in the assay on 786-0 renal; 97.7% in the assay with COLO 205 colon; 91.4% in the assay with DU-145 prostate; 75.3% in the assay with K-562 leukemia; 87.6% with MALME-3M melanoma. Besides, the growth with MDA-MB-231 breast was 85.7%; in the assay with RXF 393 renal, 92.8%; with SF-268 CNS, 79.5%; in the assay with SF-295 CNS, 94.4%; with SF-539 CNS, 94.7%; in the assay with UACC-257 melanoma it was 96%. Further, the growth with M14 melanoma was 88.3%.

With `COc1ccc(NC(=O)c2ccoc2COc2ccccc2)cc1`, the growth in the assay on NCI-H226 lung is 98.8%; with HOP-62 NSCLC it was 100%; in the assay on NCI-H460 lung, 106%; in the assay with HOP-92 NSCLC, 88.8%; with NCI-H522 lung, 90.2%; with A549/ATCC NSCLC, 102%. Also, the growth with 786-0 renal was 96.9%; with COLO 205 colon, 110%; in the assay on DU-145 prostate it was 106%; in the assay on K-562 leukemia, 55%; in the assay on MALME-3M melanoma it was 99.7%; in the assay on MDA-MB-231 breast, 95.7%. Besides, the growth with RXF 393 renal is 93.9%; in the assay on SF-268 CNS it was 97.5%; in the assay on SF-295 CNS it was 98.3%; with SF-539 CNS it was 96%; in the assay with UACC-257 melanoma, 99.7%; with M14 melanoma, 92.1%.

On to `COc1cc(-c2nc(-c3ccccc3)c(-c3ccccc3)[nH]2)cc(OC)c1O`, for which the growth with NCI-H226 lung was 48.9%; in the assay with NCI-H322M lung, 13%; in the assay on HOP-62 NSCLC, -26.5% (active); with NCI-H460 lung, -37.5% (active); in the assay with HOP-92 NSCLC, 38.2%; in the assay on NCI-H522 lung, -23% (active). The growth is -30.9% (active) with A549/ATCC NSCLC; 19.3% in the assay with 786-0 renal; -73.8% (active) with COLO 205 colon; -23.5% (active) in the assay with DU-145 prostate; 3.86% (active) in the assay with K-562 leukemia; -28.9% (active) in the assay on MALME-3M melanoma. Also, the growth in the assay on MDA-MB-231 breast was 0.0647% (active); in the assay on RXF 393 renal, -48.8% (active); in the assay with SF-268 CNS, 4.5% (active); with SF-539 CNS, 0.938% (active); in the assay with UACC-257 melanoma it was 6.33% (active); in the assay with M14 melanoma, -18.8% (active).

Turning to `C=C1C(=O)O[C@H]2[C@H]1CC/C(COC(=O)NCCc1c[nH]c3ccccc13)=C\CC[C@@]1(C)O[C@@H]21`, the growth in the assay with NCI-H226 lung is 57.3%; with NCI-H322M lung, 83.2%; in the assay with HOP-62 NSCLC, 57.7%; with NCI-H460 lung it was 54.2%; in the assay with HOP-92 NSCLC it was -52% (active); with NCI-H522 lung, -85.7% (active). For the same compound, the growth was 66.9% in the assay with A549/ATCC NSCLC; -50.3% (active) in the assay on 786-0 renal; -38.2% (active) in the assay on COLO 205 colon; 11.7% with DU-145 prostate; 0.512% (active) in the assay on K-562 leukemia; -33.5% (active) in the assay with MALME-3M melanoma. Further, the growth in the assay with MDA-MB-231 breast is -19.3% (active); with RXF 393 renal, -89.3% (active); with SF-268 CNS, 62.3%; in the assay with SF-295 CNS, 83.4%; with SF-539 CNS, -35.6% (active); with UACC-257 melanoma it was 63.3%. In addition, the growth in the assay with M14 melanoma is -52.1% (active).

Source of the values: PubChem BioAssay (NCI).
